In publication PMC7819943, “Rice protein-binding microarrays: a tool to detect cis-acting elements near promoter regions in rice”:
Over roughly 35,000 sequences, “fluorescence intensity (a.u.)” has its median near 10,000; the highest 2% begin near 52,000. The full list was thinned out, with the highest values kept by preference.

Target: T1, OsWOX13 (Oryza sativa, UniProt Q5QMM3 1-267)
T1 sequence: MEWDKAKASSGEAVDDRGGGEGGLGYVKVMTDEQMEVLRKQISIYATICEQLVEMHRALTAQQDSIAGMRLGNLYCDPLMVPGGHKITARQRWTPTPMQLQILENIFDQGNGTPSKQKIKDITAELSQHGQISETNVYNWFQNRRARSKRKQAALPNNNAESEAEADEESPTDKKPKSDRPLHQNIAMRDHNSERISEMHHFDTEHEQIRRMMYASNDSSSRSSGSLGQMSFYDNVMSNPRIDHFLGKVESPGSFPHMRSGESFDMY
Experiment: protein-binding microarray (RPBM); PBS, 2% BSA, 51.3 ng/ul salmon testes DNA, 50 uM zinc acetate, 200 nM TF, 25 C, 1 h; high values mean tight binding
Settings: protein: recombinant; tags: N-terminal polyhistidine and DsRed monomer fusion (pET32a); label: CyDye5-dUTP incorporated in the synthesized complementary strand; 3' TTTTT single-stranded linker to array surface; dsDNA, one strand shown
Outline: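 Polyhistidine-tagged DsRed fusions of transcription factors, joined at the N-terminus, were expressed in E. coli BL21-CodonPlus and isolated on Ni–NTA. They were incubated at 200 nM for 1 h at 25 °C on a custom Agilent array, double-stranded and BSA-blocked, in PBS with 2% BSA, salmon testes DNA and 50 µM zinc acetate. The binding signal is per-feature fluorescence intensity (arbitrary units) read on an Axon 4000B scanner after washing.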

Sequence | binding signal
CCGGTCTCCAAATCTTTATTAATTGCTTCCTCAAAACCCCCGGAGTCACCTAGTGCAG | 3980 fluorescence intensity (a.u.)
TGTCACATCACATCGATCATTGATTTCACTTTGATTCCTCCGGAGTCACCTAGTGCAG | 5220 fluorescence intensity (a.u.)
CCTGTTGATTGGTTAGCCCAGCCCATGATGTAGCCCATGACGGAGTCACCTAGTGCAG | 38200 fluorescence intensity (a.u.)
TAAAACTTAATTAATTATACGTTAATATTACCTCGTTTTGCGGAGTCACCTAGTGCAG | 53900 fluorescence intensity (a.u.)
CCATATAATTATGCTTGTTATTATGTGACAAAGAGCGGGTCGGAGTCACCTAGTGCAG | 25400 fluorescence intensity (a.u.)
TTTTATTAACTGTAAACGTCACATGTTCTGTCATACGCGTCGGAGTCACCTAGTGCAG | 5270 fluorescence intensity (a.u.)
TTTGATTCTTTTAAATTAAATAATTTTAAAGTCATTGATACGGAGTCACCTAGTGCAG | 21100 fluorescence intensity (a.u.)
TTAATTAGGAGATATTGATTGATAAACGTACCTCTTGGTGCGGAGTCACCTAGTGCAG | 65300 fluorescence intensity (a.u.)
AGATGATTGATTTTCAGGTGATGAACAGGGTTACTGTTTTCGGAGTCACCTAGTGCAG | 63000 fluorescence intensity (a.u.)
TTATAATTATTTGTGTTGCAATGTATGTTTTGTTTATATACGGAGTCACCTAGTGCAG | 9980 fluorescence intensity (a.u.)
AGTAATTAGTATGACCACCCTAATATACGGTAGTATGGTACGGAGTCACCTAGTGCAG | 27200 fluorescence intensity (a.u.)
TTAAGTAATTAAGAGGTGATAGTTAATTTATGCATGCATGCGGAGTCACCTAGTGCAG | 30400 fluorescence intensity (a.u.)
TAAGTATCCTTGATTGATTGCCTGATCGATCAGCTGCTAGCGGAGTCACCTAGTGCAG | 55000 fluorescence intensity (a.u.)
GCAAGTGTGATTGATCATTACTTGCTTGGTCTGATGGTTGCGGAGTCACCTAGTGCAG | 48300 fluorescence intensity (a.u.)
ATTAACGACTTTTAATTTGAAACGGATTGAGTAGCTAGTTCGGAGTCACCTAGTGCAG | 16100 fluorescence intensity (a.u.)
TTTAATTAATTGTAGGACAAGATAGCAAACGTGTGGCTACCGGAGTCACCTAGTGCAG | 59900 fluorescence intensity (a.u.)
TTGATTGACTAAACTGTCACGTCAGCGTCATATTGACGAACGGAGTCACCTAGTGCAG | 54900 fluorescence intensity (a.u.)
ATGGATGACTGTGATATGATATCTTACACATCAATGATAGCGGAGTCACCTAGTGCAG | 7720 fluorescence intensity (a.u.)
CACATCAACCTGCACCAATCATGCCATCGAGATCACAACACGGAGTCACCTAGTGCAG | 3970 fluorescence intensity (a.u.)
CAAGAAATGACTTAATTAGAAAACCTCTTTGGAGCACCCACGGAGTCACCTAGTGCAG | 11000 fluorescence intensity (a.u.)
AGTGATTATTTATTGGAGTACGATTGAGACCCTTGGTACGCGGAGTCACCTAGTGCAG | 33400 fluorescence intensity (a.u.)

Sequence | binding signal
AACAAGATTGTGATTCATACATCTGCATCTTATTTTGTATCGGAGTCACCTAGTGCAG | 3650 fluorescence intensity (a.u.)
ATACTTAATTAATGATACGATAATTGAATTTATTCTCTCCCGGAGTCACCTAGTGCAG | 49900 fluorescence intensity (a.u.)
GTTTGATTGATTGATTTCGTGTACCATGCGGACTTCAGATCGGAGTCACCTAGTGCAG | 65100 fluorescence intensity (a.u.)
CTTATTATAAAGATTTAATTATAACAAATATAATGGTATGCGGAGTCACCTAGTGCAG | 4800 fluorescence intensity (a.u.)
ACATTCCAAAATTTGACCAAATTTGTTCACTCGTTGACTGCGGAGTCACCTAGTGCAG | 3660 fluorescence intensity (a.u.)
CAGTTTTGGTTAATTAAGTAAATAATTGTCCTCAGAAAGTCGGAGTCACCTAGTGCAG | 15100 fluorescence intensity (a.u.)
ACCTTCACTTGATTGCTGGTGGTAGTAGTAGTAGTAGTACCGGAGTCACCTAGTGCAG | 21700 fluorescence intensity (a.u.)
GTACCTACCAGTAATTAATCAGCAGGCTCACTGTAATCAACGGAGTCACCTAGTGCAG | 3470 fluorescence intensity (a.u.)
TGCTGTAATTACTTTTCTGTAATTTGGATTAATCCTTCGCCGGAGTCACCTAGTGCAG | 40800 fluorescence intensity (a.u.)
TTGTTAATTACCTTGTTTAATTAATTTCGCTAGCTTAGATCGGAGTCACCTAGTGCAG | 44700 fluorescence intensity (a.u.)
AAATTAAATTTTATTTGTTGAAAATAATATCATTGGATTGCGGAGTCACCTAGTGCAG | 6020 fluorescence intensity (a.u.)
GCCACTAAATTAATCCGGTGATTGATCATGTGTGGAAGCACGGAGTCACCTAGTGCAG | 54200 fluorescence intensity (a.u.)
GGCCGATTGATTGGGTCCGAGTAATCTCGGAAATGTGGGGCGGAGTCACCTAGTGCAG | 53600 fluorescence intensity (a.u.)
AGCTAATTAAGCTAGTGAGAGCTAGTGGAGGTACATGGCTCGGAGTCACCTAGTGCAG | 11600 fluorescence intensity (a.u.)
TTGATTGATCTTTGGTTGGATGGATGCTTGATGATGTGCTCGGAGTCACCTAGTGCAG | 31900 fluorescence intensity (a.u.)
ACTGATAACTTCCAACTGATAATTGGAGAAGGAGGGTTTGCGGAGTCACCTAGTGCAG | 12400 fluorescence intensity (a.u.)
GTATAAATTTGGACAGATTGTGATTAGATTTATAGTCCTACGGAGTCACCTAGTGCAG | 29800 fluorescence intensity (a.u.)
CCAAGATGAATTGGAACTTTGCACACCAACCAAATAGGGGCGGAGTCACCTAGTGCAG | 3580 fluorescence intensity (a.u.)
AAAATAAATAAATAAATTTGGTAACATTGATTAATTAGGACGGAGTCACCTAGTGCAG | 21200 fluorescence intensity (a.u.)
TAGTGATTTGAAAATACGGGTGCAAACAATGGAGCAACAACGGAGTCACCTAGTGCAG | 3560 fluorescence intensity (a.u.)
TACGTGTGTTGATTTCCGTGACATATGCATAAATTTCTTTCGGAGTCACCTAGTGCAG | 3870 fluorescence intensity (a.u.)
